# Hit rate of the full screen: of about 400,000 compounds, about 13,000 (3.2%) were called active. Inconclusive results (about 18%) are left out. The call rests on the fitted dose curve; in most records, active means well fitted cell-killing curve with a large enough effect; inconclusive means small, poorly fitted or top-dose-only effect, or effect the other way; inactive means flat fitted curve, though single readings scatter. Only a selection was taken, and actives are over-represented in it overall.
# Test: qHTS assay for MDR1-selective chemotherapeutics: Primary screen using the drug-selected MDR subline cells KB-V1; further: nearly all actives have a fitted effect of over 60% in size
# Details: KB-V1 MDR cells viability, CellTiter-Glo, 72 h; series mostly up to 46.1 µM; activity change, negative = cytotoxicity: at the top concentration
# Method in brief: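 KB-V1 cells (P-gp-expressing MDR subline of KB-3-1) in phenol-red-free DMEM with 10% FBS were exposed to library compounds over a concentration series for 72 h at 37 degrees C. Viability read by CellTiter-Glo luminescence; concentration-effect curves fitted after normalization.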
# On the % scale 0 is the no-effect control and ±100 the full control effect; potency means the concentration at half of the fitted maximal effect.
SMILES,"activity change, negative = cytotoxicity",Potency
CC(=O)c1c(N2CCN(c3ccc(F)cc3)CC2)nc(=S)n(-c2ccccc2)c1C,-5.35% (inactive),–
Cc1ccc2cccc([N+](=O)[O-])c2n1,8.04% (inactive),–
Cc1cccc(C(=O)Nc2ccccc2N2CCN(c3ccc(F)cc3)CC2)c1,-30.1% (inactive),–
Oc1c(CN2CCN(c3ccc(F)cc3)CC2)cc(Cl)c2cccnc12,–,5.17 µM (active)
COc1ccccc1OCCCCCCN1CCN(C)CC1,20.9% (inactive),–
C=CCNc1scc(-c2ccccc2)[n+]1CC=C,8.94% (inactive),–
Cc1ccc2c(CN3CCN(S(=O)(=O)c4ccccc4C(F)(F)F)CC3)cc(=O)oc2c1,-4.4% (inactive),–
O=C(NCc1ccccn1)C1CCN(S(=O)(=O)c2ccc(Br)cc2)CC1,5.38% (inactive),–
COc1cccc(-c2noc(C3CCCN(C(=O)c4ccc(F)cc4)C3)n2)c1 (configuration not stated),0% (inactive),–
Cc1cccc(CN2CCN(C3CN(Cc4cn(Cc5ccccc5F)nn4)S(=O)(=O)C3)CC2)c1 (configuration not stated),-1.94% (inactive),–
COc1ccc(Cl)cc1C(=O)Nc1ccc(N(C)C(C)=O)cc1,–,16.4 µM (active)
Nc1cccc(OCCCCCOc2cccc(N)c2)c1,-6.44% (inactive),–
Cc1cc(C)nc(NS(=O)(=O)c2ccc(NC(=O)c3cc(=O)c4ccc(C)c(C)c4o3)cc2)n1,10.1% (inactive),–
O=C(CN1C(=O)c2cccc3cccc1c23)Nc1ccccc1,-9.9% (inactive),–
O=C(Nc1ccc(Cl)cc1)c1csc([C@H]2C[C@H](O)[C@@H](CO)O2)n1,-8.14% (inactive),–
CC1CCc2c(sc3nc4n(c(=O)c23)CCS4)C1 (configuration not stated),-10.8% (inactive),–
COC(=O)c1ccccc1NC(=O)c1cnn(-c2ccc(F)cc2)c1-n1cccc1,-36.6% (inactive),–
O=C(NCCOc1ccccc1)c1ccccc1F,-0.571% (inactive),–
N#CCc1c[nH]c2ccc([N+](=O)[O-])cc12,16.4% (inactive),–
Brc1cccc[n+]1Cc1cccc(C[n+]2ccccc2Br)c1,1.12% (inactive),–
COc1ccc(C(=O)NCC[N+](C)(C)C)cc1,4.17% (inactive),–

SMILES,"activity change, negative = cytotoxicity",Potency
Cc1cccc(C=CC(=O)c2ccc(Cl)cc2)c1,-4.15% (inactive),–
COc1ccc(CNC(=O)c2c(C)cc(=O)oc2C)cc1OC,13.8% (inactive),–
CCN(CC)c1ccc(NC(=O)c2ccc(Cl)nc2)cc1,–,4.61 µM (active)
CN(C)C1CN(Cc2cn(Cc3ccccc3)nn2)S(=O)(=O)C1 (configuration not stated),12% (inactive),–
CCN(CC)C(=O)CSc1nnc(CNc2ccc(F)cc2)n1Cc1ccco1,-7.12% (inactive),–
Cc1cccc(NC(=O)c2ccc(OCC(=O)NCc3ccccc3)cc2)c1C,–,14.6 µM (active)
COC(=O)c1ccc2nc(-c3ccc(F)cc3)c(Cc3ccc(C)cc3)n2c1,–,9.2 µM (active)
CCCOc1ccc(F)cc1-c1cc(C(=O)Nc2ccc(F)cc2)[nH]n1,-21.7% (inactive),–
Cc1ccc(NC(=O)/C(=C/c2ccc([N+](=O)[O-])cc2)NC(=O)c2ccccc2)cc1,-3.11% (inactive),–
CCOC(=O)c1ccc(NC(=O)c2c(NCc3cccc(OC)c3)sc3c2CCC3)cc1,-12.7% (inactive),–
COc1cccc(CN2CCC(C(=O)NC(c3ccc4c(c3)OCO4)c3ccccn3)CC2)c1 (configuration not stated),3.03% (inactive),–
CC(C)NC(=O)C1CCC(Cn2c(=O)c3sccc3n(Cc3ccc(F)cc3)c2=O)CC1 (configuration not stated),14.1% (inactive),–
CCCCC[C@@H]1C=C(C(=O)OCC)[C@H](c2ccccc2)N1S(=O)(=O)c1ccc(C)cc1,-28.5% (inactive),–
COc1ccc(C=C2CCC3C(CCCC34OCCO4)C2=O)cc1 (configuration not stated),-14.5% (inactive),–
CC(C)c1ccc(-c2noc(C3CCCN(S(C)(=O)=O)C3)n2)cc1 (configuration not stated),–,18.4 µM (active)
O=c1cc(CN2CCCCCCC2)c2c(ccc3ccccc32)o1,0% (inactive),–
O=C(C(=O)N1CCN(c2ccccc2)CC1)c1ccc2c(c1)OCO2,-14.5% (inactive),–
O=C(NNC(=O)c1ccc(-c2ccccc2)cc1)Nc1ccccc1,-17% (inactive),–
COc1ccccc1CCNC(=O)C(=O)NCCC1CCCCN1S(=O)(=O)c1cccs1 (configuration not stated),-9.95% (inactive),–
O=c1[nH]c(CN2CCOCC2)nc2cc(Cl)ccc12,-7.03% (inactive),–
CCOC(=O)[C@]12CCCC=C1N(Cc1cccc3ccccc13)C(=O)[C@H](CC(=O)NCC13CC4CC(CC(C4)C1)C3)C2,-24.8% (inactive),–

SMILES,"activity change, negative = cytotoxicity",Potency
O=C(COc1ccccc1F)Nc1nc(-c2ccccn2)cs1,–,4.61 µM (active)
CCCCc1nc2ccc(F)cc2cc1C,-2.71% (inactive),–
COc1ccc(Nc2cc(C(=O)NCCCN(C)c3ccccc3)c3ccccc3n2)c(OC)c1,3.15% (inactive),–
CSCCC(NC(=O)COc1ccccc1)C(=O)Nc1ccc(C)cc1 (configuration not stated),-12.8% (inactive),–
O=S(=O)(Nc1ccc2nc(N3CCOCC3)sc2c1)c1ccccc1,-27.7% (inactive),–
CCCNC(=O)C1(C)CCCN(Cc2c(C)nn(-c3ccccc3)c2C)C1 (configuration not stated),4.98% (inactive),–
COc1ccc(-c2ccc3ncnc(NCc4cccs4)c3c2)cc1OC,12.9% (inactive),–
Cn1ccc(NC(=O)Nc2ccc(Cl)cc2)n1,4.41% (inactive),–
Cc1ccc(CNC(=O)CCNS(=O)(=O)c2ccc3c(c2)oc(=O)n3C)cc1,0.743% (inactive),–
CN(C)C(=S)N=c1ssc(=S)n1Cc1ccco1,–,4.11 µM (active)
COc1ccc(C/C(C)=N/NC(=O)c2cc(C)oc2C)cc1,-7.09% (inactive),–
CCOC(=O)[C@]12CCC=C1N(Cc1cccc3ccccc13)C(=O)[C@H](CC(=O)NCc1cccc(C(F)(F)F)c1)C2,–,20.6 µM (active)
COc1cc2[nH]c(C)c(CCN3CCN(c4ccccc4)CC3)c2cc1OC,-6.06% (inactive),–
COc1ccc(S(=O)(=O)N2CCN(C(=S)NCC3CCCO3)CC2)cc1OC (configuration not stated),-5.5% (inactive),–
OC[C@@H]1CN(Cc2ccc(Cl)cc2)C[C@H](n2cnc3c(NCc4ccncc4)ncnc32)O1,7.29% (inactive),–
Cc1ccccc1N1CCN(CCCOc2ccc3c(C)cc(=O)oc3c2)CC1,–,11.2 µM (active)
COc1ccc(NC(=O)Cn2c(=O)cc(C)c3c(C)nn(-c4cccc(Cl)c4C)c32)cc1OC,4.25% (inactive),–
CCCCCc1c(-c2ccc(OC)c(OC)c2)ncn1CCc1ccccc1OC,–,14.6 µM (active)
Cc1ccc(NC(=O)Cn2cccc2C2=NC(c3ccccc3)CO2)c(C)c1 (configuration not stated),–,16.4 µM (active)
CN(c1ccccc1)c1nc(N)c([N+](=O)[O-])c(NCc2ccco2)n1,–,20.6 µM (active)

# Reference: PubChem BioAssay AID1347076 (National Center for Advancing Translational Sciences (NCATS), 2019)
